Measurements reported in PubChem BioAssay.
Unmarked numbers belong to inactive results. No rule for the calls is given here.

Test: blockers of DNA damage checkpoint Chk1 activation – imaging, HeLa, hydroxyurea, phospho-Chk1 antibody, percent positive cells, primary screen (AID 1186)
Conditions: hydroxyurea-induced phospho-Chk1 immunofluorescence imaging, higher = more signal

| SMILES | z-score |
| --- | --- |
| COC(=O)[C@@]1(Cc2ccc(F)cc2)[C@H]2c3cc(C(=O)N(C)C)n(C)c3C[C@H]2CN1C(=O)c1ccccc1 | 0.707 |
| C=C(CCCC)C(=O)CC[C@H](OC(=O)c1ccccc1-c1ccccc1C(=O)O)c1ccc(OCCO)cc1 | 0.0505 |
| N#Cc1ccc(NN2C(C(O)C3CC=CCC3)C=CC3C(=O)N(c4ccccc4)C(=O)C32)cc1 (stereo not given) | 0.123 |
| CCCC=C(CCC)[C@@H](NC(=O)OCC(C)C)c1ccc(C(=O)OC)cc1 | -0.468 |
| O=C(NCC(O)CO)[C@@]1(CCS(=O)(=O)c2ccccc2)N=C(c2ccc(OCCCO)cc2)O[C@H]1c1ccccc1 (stereo not given in full) | -0.579 |
| C=C(COC)C(=O)CC[C@@H](OC(=O)c1ccccc1-c1ccccc1C(=O)O)c1ccc(OCCO)cc1 | -0.0419 |
| CC(C)C(CO)N1C(=O)[C@@H]2C3C(=O)OCCC/C=C\[C@H]3OC23C=CCN(Cc2ccccc2)C(=O)[C@@H]13 (stereo not given in full) | -0.932 |
| CN(C)CCCNC(=O)[C@@]1(C)c2ccccc2C(=O)N(Cc2ccc(OC(F)(F)F)cc2)[C@H]1c1ccc(CO)cc1 | 0.395 |
| CO[C@H]1O[C@H](CO)[C@@H](OC(=O)Nc2ccccc2-c2ccccc2)[C@H](OC(=O)Nc2ccccc2)[C@H]1OC(=O)Nc1ccccc1 | -0.392 |
| COC(=O)C(CC#Cc1ccc2c(c1)[C@]1(C(=O)N2)[C@H](C(=O)NC[C@H](O)c2ccccc2)[C@H]2C(=O)O[C@H](c3ccccc3)[C@H](c3ccccc3)N2[C@@H]1c1ccccc1OCCO)C(=O)OC | 0.0062 |
| CN(C)CCCCNC(=O)[C@H]1C[C@H]2C(=O)NCC(=O)N2[C@H]1c1ccc(O)cc1 | -0.15 |
| CC(C)=CCCC(C)=CC(O)C1C=CC2C(=O)NC(=O)C2N1Nc1ccc(Cl)cc1Cl (stereo not given) | 1.39 |
| COc1cc(OC)c(C(O)C2C=CC3C(=O)N(c4ccccc4)C(=O)C3N2Nc2ccc(C(C)C)cc2)cc1Br (stereo not given) | -0.78 |
| CCN(CC)c1ccc(N2CC=CC34O[C@@H]5C=CCCOC(=O)C5[C@H]3C(=O)N(C(C)CO)[C@@H]4C2=O)cc1 (stereo not given in full) | 1.74 |
| CCOC(=O)C1=CCC(c2cc3ccccc3[nH]2)N(CCN2CC(C(=O)OCC)=CCC2c2cc3ccccc3[nH]2)C1 (stereo not given) | -0.852 |
| COc1ccc([Si](C)(C)[C@H]2[C@H](CC(=O)N3Cc4ccccc4C[C@H]3CO)O[C@@]3(C(=O)N(C)c4c(Br)cc(C)cc43)[C@@H]2C)cc1 | 0.18 |
| CN1C(=O)[C@@H]2[C@@H](CC(COc3ccccc3)=C3[C@@H](CCc4ccccc4)OB(O)C[C@@H]32)C1=O | 0.556 |
| CN1C(=O)C2C(C1=O)C1C=C(CCCO)C2C(C2CC2)N1Cc1cccc(OC(F)(F)F)c1 (stereo not given) | 0.0426 |

| SMILES | z-score |
| --- | --- |
| COc1ccc(C(=O)Nc2cccc(CN3C(=O)[C@]4(O[C@H](CC(=O)N5Cc6ccccc6C[C@H]5CO)[C@@H]([Si](C)(C)c5ccc(OC)cc5)[C@@H]4C)c4ccccc43)c2)cc1 | 1.01 |
| CN(C)C(=O)[C@@]1(Cc2ccccc2CN=[N+]=[N-])COC(c2ccc(OCCCO)cc2)=N1 | -0.439 |
| COc1ccc(C(=O)Nc2cccc(CN3C(=O)[C@@]4(O[C@@H](CC(=O)N5CCC[C@H]5CO)[C@H]([Si](C)(C)c5ccc(OC)cc5)[C@H]4C)c4ccccc43)c2)cc1 | -0.142 |
| O=C(NCCN1CCOCC1)[C@@H]1c2ccccc2C(=O)N(Cc2ccccc2C(F)(F)F)[C@H]1c1ccc(CO)cc1 | 0.126 |
| C=CC1c2cc(O)c(OC)cc2CCN1C (stereo not given) | 0.298 |
| COC(=O)[C@@]1(Cc2ccc(OC)cc2)[C@H]2c3cc(C(=O)N4CCCC4)n(Cc4ccc(Cl)c(C(F)(F)F)c4)c3C[C@H]2CN1C(=O)c1ccccc1 | -0.842 |
| COc1ccc(C(=O)Nc2ccc3c(c2)[C@@]2(O[C@H](CCO)[C@@H]([Si](C)(C)c4ccc(OC)cc4)[C@@H]2C)C(=O)N3Cc2ccccc2)cc1 | 0.0691 |
| Cc1ccc(S[C@]2(C(=O)NCc3ccccc3)CC(=O)N(Cc3ccccc3C(F)(F)F)[C@@H]2c2ccc(CO)cc2)cc1 | -0.51 |
| CC1CC/C=C\[C@H]2OC34C=CCN(c5ccc6ccccc6c5)C(=O)[C@H]3N(C(C)CO)C(=O)[C@@H]4C2C(=O)O1 (stereo not given in full) | 0.0352 |
| Cc1ccc(N2C(=O)c3ccccc3[C@](C)(C(=O)NCCCN(C)C)[C@@H]2c2ccc(CO)cc2)nc1 | -0.229 |
| CCCC[C@H]1OB(O)C[C@H]2C1=C(COc1ccccc1)C[C@H]1C(=O)C=CC(=O)[C@H]12 | -0.177 |
| CC(C)C(=C=CC[C@H](O)c1ccccc1OCCO)C[C@H](O)COCc1ccccc1 | 0.233 |
| COC(=O)[C@@]1(Cc2ccc(OC)cc2)[C@H]2c3cc(C(=O)N4CCCC4)n(Cc4ccc(C(F)(F)F)nc4)c3C[C@H]2CN1C(=O)c1ccccc1 | 0.664 |
| Cc1ccc(F)cc1S(=O)(=O)N[C@H]1CCN(Cc2ccc(OC(C)C)cc2)C1 | -0.0604 |
| CC(C)C(=C=CC[C@H](O)c1ccccc1OCCO)C[C@H](O)c1cc(Cl)cc(Cl)c1O | 0.425 |
| C=C1C(=O)C=C2CN(C(=O)c3ccccc3)[C@@](Cc3ccc(OC)cc3)(C(=O)OC)[C@@H]12 | 0.395 |
| COc1ccc(C(=O)Nc2ccc(CN3C(=O)[C@@]4(O[C@@H](CCn5cc(CCO)nn5)[C@H]([Si](C)(C)c5ccc(OC)cc5)[C@H]4C)c4ccccc43)cc2)cc1 | -0.989 |
